According to PubChem BioAssay (Tox21):
Records with an inconclusive call do not appear. Calls of active or inactive are those of the source. Unless noted, calls come from the whole dose curve; as a rule, active = well fitted curve in the direction sought with a large enough effect in the repeat runs; inconclusive = weak or mixed curves; inactive = no such curve, though single readings can be large; an effect the other way counts as inactive or inconclusive.

Key:
[1] = qHTS assay to identify small molecule agonists of the hypoxia (HIF-1) signaling pathway - cell viability counter screen (AID 1224844; calls by dose curve; note: nearly all actives have a fitted effect of over 50% in size; note: potency is the fitted concentration of half-maximal effect)
Method in brief: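 Tox21 10K compounds were added to HRE-bla ME-180 cells (0.5% dialyzed FBS) and incubated 17 hrs at 37C; ATP-based CellTiter-Glo luminescence then reported cell viability in the same wells.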

[2] = qHTS assay to identify small molecule agonists of the hypoxia (HIF-1) signaling pathway (AID 1224846; active = well fitted activation curve with a large enough effect in the signal ratio in the repeat runs, not every such curve was filed as active; the % refers to the signal ratio)
Method in brief: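 Steps: seed ME-180 HRE-bla cells (2,000/well, 0.5% dialyzed FBS); incubate 5 hrs at 37C; pin-transfer compounds or DMSO; incubate 17 hrs; add LiveBLAzer B/G substrate CCF4-AM; measure reporter activation by FRET.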

[3] = qHTS assay to identify small molecule agonists of H2AX - cell viability counter screen (AID 1224847; calls by dose curve; note: top concentration of the series differs between compounds; nearly all actives have a fitted effect of over 30% in size)
Method in brief: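 Cytotoxicity counter screen in wild-type CHO-K1 cells: a 3 hr compound treatment at 37C across 15 concentrations, followed by CellTiter-Glo luminescence to gauge viable cells.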

[4] = qHTS RealTime-Glo MT Cell Viability Assay in HepG2 cells - 24 hour (AID 1224867); note: nearly all actives have a fitted effect of over 50% in size; note: potency is the fitted concentration of half-maximal effect
Method in brief: (§1)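 Cell number in HepG2 cultures estimated from NanoLuc luminescence generated by metabolic reduction of a prosubstrate by living cells. The homogeneous, nonlytic format allowed repeated reads at 0, 8, 16, 24, 32 and 40 h of compound exposure.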

[5] = qHTS RealTime-Glo MT Cell Viability Assay in HEK293 cells - 32 hour (AID 1224868); note: nearly all actives have a fitted effect of over 50% in size; note: potency is the fitted concentration of half-maximal effect; for activity change, negative = cytotoxic: top concentration of the series differs between compounds
Method in brief: (§2)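 Homogeneous bioluminescent viability format in HEK293 cells (600 cells/well). Following 5 h at 37 C/5% CO2, 23 nL compound was pintooled; the signal was measured repeatedly during 40 h incubation.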

[6] = A CellTox Green Cytotoxicity Assay to monitor cytotoxicity in HEK293 cells - 0 hour (AID 1224869); note: nearly all actives have a fitted effect of over 50% in size
Method in brief: (§3)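 Cytotoxicity was tracked continuously in HEK293 cells by a DNA-binding dye excluded from viable cells. Compounds were transferred in DMSO 5 h after seeding; fluorescence was recorded at intervals up to 40 h.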

[7] = qHTS RealTime-Glo MT Cell Viability Assay in HepG2 cells - 40 hour (AID 1224870); note: nearly all actives have a fitted effect of over 50% in size; note: potency is the fitted concentration of half-maximal effect
Method in brief: (§4)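 HepG2 cells (600/well) mixed with RealTime-Glo MT reagent, settled 5 h at 37 C/5% CO2 before compound addition. Nonlytic NanoLuc luminescence from viable-cell prosubstrate reduction read repeatedly during 40 h treatment at 37 C.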

[8] = A CellTox Green Cytotoxicity Assay to monitor cytotoxicity in HEK293 cells - 40 hour (AID 1224871); note: nearly all actives have a fitted effect of over 45% in size; note: potency is the fitted concentration of half-maximal effect
Method in brief: as §3

[9] = qHTS RealTime-Glo MT Cell Viability Assay in HEK293 cells - 16 hour (AID 1224872)
Method in brief: as §2

[10] = qHTS RealTime-Glo MT Cell Viability Assay in HepG2 cells - 8 hour (AID 1224873); note: nearly all actives have a fitted effect of over 55% in size; note: potency is the fitted concentration of half-maximal effect
Method in brief: as §4

[11] = qHTS RealTime-Glo MT Cell Viability Assay in HEK293 cells - 40 hour (AID 1224874); details: RealTime-Glo luminescence; max response: hits give low values; note: nearly all actives have a fitted effect of over 50% in size; note: potency is the fitted concentration of half-maximal effect
Method in brief: (§5)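 Nonlytic bioluminescent viability monitoring. HEK293 at 600 cells/well with reagent; 5 h settle; compound transfer by pintool; plates held at 37 C and read at set time points.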

[12] = A CellTox Green Cytotoxicity Assay to monitor cytotoxicity in HEK293 cells - 24 hour (AID 1224875); note: nearly all actives have a fitted effect of over 45% in size; note: potency is the fitted concentration of half-maximal effect
Method in brief: as §3

[13] = A CellTox Green Cytotoxicity Assay to monitor cytotoxicity in HepG2 cells - 16 hour (AID 1224876); note: nearly all actives have a fitted effect of over 45% in size; note: potency is the fitted concentration of half-maximal effect
Method in brief: (§6)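 Real-time, homogeneous cytotoxicity readout: dead-cell DNA staining by CellTox Green in HepG2 monolayers, fluorescence measured at timed intervals up to 40 h of continuous compound exposure.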

[14] = qHTS RealTime-Glo MT Cell Viability Assay in HepG2 cells - 32 hour (AID 1224877); note: nearly all actives have a fitted effect of over 55% in size; note: potency is the fitted concentration of half-maximal effect
Method in brief: as §1

[15] = qHTS RealTime-Glo MT Cell Viability Assay in HEK293 cells - 0 hour (AID 1224880); note: top concentration of the series differs between compounds; nearly all actives have a fitted effect of over 45% in size
Method in brief: as §5

[16] = qHTS assay to identify small molecule antagonists of the estrogen related receptor (ERR) signaling pathway from Tox21 library (AID 1224848); note: nearly all actives have a fitted effect of over 50% in size
Method in brief: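 ERR reporter cell line (from NTP) seeded 2,000 cells/well, rested 6 h at 37 C/5% CO2, then pin-dosed with compounds in DMSO. After 18 h at 37 C, ONE-Glo added; luminescence read after 30 min at room temperature.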

[17] = qHTS assay to identify small molecule agonists of the estrogen related receptor (ERR) signaling pathway from Tox21 library (AID 1224849; calls by dose curve; note: nearly all actives have a fitted effect of over 15% in size); details: ERR reporter cell line, ONE-Glo luciferase, 18 h; at 92.4 µM (top of the series) unless noted
Method in brief: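 Agonist signal is luciferase luminescence from an ERR reporter cell line treated 18 h at 37 C with DMSO-dissolved compounds, read 30 min after ONE-Glo addition at room temperature.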

[18] = A CellTox Green Cytotoxicity Assay to monitor cytotoxicity in HepG2 cells - 24 hour (AID 1224878); note: nearly all actives have a fitted effect of over 45% in size; note: potency is the fitted concentration of half-maximal effect
Method in brief: as §6

[19] = A CellTox Green Cytotoxicity Assay to monitor cytotoxicity in HepG2 cells - 40 hour (AID 1224879); note: nearly all actives have a fitted effect of over 40% in size; note: potency is the fitted concentration of half-maximal effect
Method in brief: as §6

[20] = qHTS assay to identify small molecule agonists of H2AX (AID 1224845; active = well fitted activation curve with a large enough effect in the signal ratio in the repeat runs, not every such curve was filed as active; the % refers to the signal ratio)
Method in brief: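 Wild-type CHO-K1 cells, plated overnight, exposed 3hr at 37C to 15 concentrations (0.76% DMSO final). Lysed, then HTRF anti-pH2AX (S139) cryptate and anti-H2AX-d2 antibodies, 24 hr room temperature; 665/620 nm emission read.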
% is set by controls: 0 for no effect and ±100 for the full control effect.

O=C1Nc2cc(Cl)ccc2Oc2ccccc21
inactive: Potency [1] | outcome [2] | Potency [3] | Potency [4] | Potency [5] | Potency [6] | Potency [7] | Potency [8] | Potency [9] | Potency [10] | max response [11] 5.17% | Potency [12] | Potency [13] | Potency [14] | Potency [15]

O=C(CC(=O)c1ccccc1)c1ccccc1
inactive: Potency [1] | outcome [2] | Potency [16] | Potency [4] | Potency [6] | Potency [7] | Potency [8] | Potency [9] | max response [11] -4.39% | Potency [12] | Potency [13] | Potency [14] | Potency [18] | Potency [19] | Potency [15]
active: activity change, positive = activation [17] 58.5%

N#CCCNCCC#N
inactive: Potency [1] | Potency [20] | Potency [3] | Potency [4] | Potency [6] | Potency [7] | Potency [8] | Potency [9] | Potency [10] | Potency [13] | Potency [14] | Potency [18] | Potency [19] | Potency [15]

O=C(Nc1ccccc1)OCC(CN1CCCCC1)OC(=O)Nc1ccccc1 (stereo not drawn)
inactive: Potency [1] | Potency [20] | Potency [3] | Potency [4] | Potency [6] | Potency [7] | Potency [8] | Potency [10] | Potency [12] | Potency [13] | Potency [14] | Potency [15]
active: Potency [5] 21.3 µM

CCN(CC)CCOc1ccc2c(c1)C(=O)c1cc(OCCN(CC)CC)ccc1-2
inactive: Potency [1] | outcome [2] | activity change, positive = activation [17] -38.3% [at 42.5 µM] | Potency [6] | Potency [10] | Potency [12] | Potency [13] | Potency [15]
active: Potency [5] 13.4 µM | Potency [11] 15.1 µM | Potency [19] 26.8 µM

NC(N)=NN=C(/C=C/c1ccc([N+](=O)[O-])o1)/C=C/c1ccc([N+](=O)[O-])o1
inactive: Potency [20] | activity change, positive = activation [17] -66.8% [at 42.5 µM] | Potency [6] | Potency [15]
active: Potency [1] 8.49 µM | Potency [4] 1.69 µM | Potency [7] 1.51 µM | Potency [8] 8.49 µM | Potency [10] 4.25 µM | Potency [12] 10.7 µM | Potency [13] 3.79 µM | Potency [14] 1.51 µM | Potency [18] 2.13 µM | Potency [19] 1.69 µM

CCCCCCCCCCCCCCCBr
inactive: Potency [1] | outcome [2] | Potency [3] | Potency [4] | Potency [5] | Potency [6] | Potency [7] | Potency [8] | Potency [9] | Potency [10] | max response [11] -1.7% | Potency [12] | Potency [13] | Potency [14] | Potency [18] | Potency [19] | Potency [15]

Oc1ccc2c(c1)OCO2
inactive: Potency [1] | outcome [2] | Potency [3] | Potency [4] | Potency [5] | Potency [6] | Potency [7] | Potency [8] | Potency [9] | Potency [10] | max response [11] -2.1% | Potency [12] | Potency [13] | Potency [14] | Potency [18] | Potency [19]

Nc1ccc(C(=O)Nc2ccccc2N)cc1
active: Potency [1] 12 µM | activity change, positive = activation [17] 21.9% [at 42.5 µM] | Potency [7] 13.4 µM | Potency [19] 5.35 µM
inactive: outcome [2] | Potency [3] | Potency [4] | Potency [6] | Potency [8] | Potency [10] | Potency [12] | Potency [13] | Potency [15]

COc1cc(C(C)(C)C)c(O)c(C(C)(C)C)c1
inactive: Potency [1] | outcome [2] | Potency [16] | activity change, positive = activation [17] -4.21% | Potency [4] | Potency [6] | Potency [7] | Potency [9] | Potency [10] | max response [11] 1.44% | Potency [14] | Potency [15]
active: Potency [8] 43.6 µM | Potency [12] 43.6 µM

CN(C)CC[C@@H](c1ccc(Br)cc1)c1ccccn1
inactive: Potency [1] | Potency [20] | Potency [3] | Potency [4] | Potency [5] | Potency [6] | Potency [7] | Potency [8] | Potency [9] | Potency [10] | max response [11] -14.2% | Potency [12] | Potency [13] | Potency [14] | Potency [18] | Potency [19] | Potency [15]

CC(C)=CCCC(C)CC=O (stereo not drawn)
inactive: Potency [1] | Potency [20] | Potency [4] | Potency [5] | Potency [6] | Potency [8] | Potency [9] | Potency [10] | max response [11] -1.27% | Potency [12] | Potency [13] | Potency [14] | Potency [18] | Potency [19] | Potency [15]

CC(=O)N(O)CCCCCNC(=O)CCC(=O)N(O)CCCCCNC(=O)CCC(=O)N(O)CCCCCN
inactive: Potency [1] | outcome [2] | Potency [3] | activity change, positive = activation [17] -34.7% [at 42.5 µM] | Potency [4] | Potency [6] | Potency [7] | Potency [8] | Potency [9] | Potency [10] | Potency [12] | Potency [13] | Potency [14] | Potency [18] | Potency [19]

NC[C@H]1O[C@H](O[C@H]2[C@H](O)[C@@H](O[C@H]3O[C@H](CO)[C@@H](O)[C@H](N)[C@H]3O)[C@H](N)C[C@@H]2N)[C@H](O)[C@@H](O)[C@@H]1O
inactive: activity change, negative = cytotoxicity [1] -8.41% [at 6.97 µM] | activation (H2AX phosphorylation) [20] -0.622% [at 14 µM] | activity change, positive = activation [17] 8.77% [at 8.39 µM] | activity change, negative = cytotoxicity [4] -0.929% [at 6.97 µM] | activity change, negative = cytotoxic [5] 12.4% [at 6.97 µM] | cytotoxicity [6] 6.99% [at 6.97 µM] | activity change, negative = cytotoxic [7] -6.23% [at 6.97 µM] | cytotoxicity increase [8] 9.35% [at 6.97 µM] | activity change, negative = cytotoxicity [9] 8.96% [at 6.97 µM] | viability change, negative = cytotoxic [10] 5.97% [at 6.97 µM] | max response [11] 12.1% | cytotoxicity increase [13] 10.8% [at 6.97 µM] | activity change, negative = cytotoxic [14] -15.9% [at 6.97 µM] | cytotoxicity [18] 10.9% [at 6.97 µM] | cytotoxicity increase [19] 9.32% [at 6.97 µM]

CCCCCCCC/C=C\CCCCCCCC(N)=O
inactive: Potency [1] | Potency [20] | Potency [16] | activity change, positive = activation [17] -4.69% | Potency [4] | Potency [6] | Potency [7] | Potency [10] | Potency [13] | Potency [14] | Potency [15]
active: Potency [19] 34.7 µM

CN(C)C/C=C(/c1ccc(Br)cc1)c1cccnc1
inactive: Potency [1] | Potency [20] | Potency [3] | Potency [4] | Potency [5] | Potency [6] | Potency [7] | Potency [8] | Potency [9] | Potency [10] | max response [11] 2.35% | Potency [13] | Potency [14] | Potency [18] | Potency [19] | Potency [15]
